{"source": "ChEMBL document CHEMBL1961873", "about": "“Compounds: GSK PKIS; Assays: Nanosyn kinase panel” (2012);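 also: mean inhibition of MSK1 reported, from a GSK PKIS inhibitor set screen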", "data": [{"molecular_target": "Ribosomal protein S6 kinase alpha-5 (Homo sapiens) (UniProt O75582)", "sequence (O75582 whole entry, looked up)": "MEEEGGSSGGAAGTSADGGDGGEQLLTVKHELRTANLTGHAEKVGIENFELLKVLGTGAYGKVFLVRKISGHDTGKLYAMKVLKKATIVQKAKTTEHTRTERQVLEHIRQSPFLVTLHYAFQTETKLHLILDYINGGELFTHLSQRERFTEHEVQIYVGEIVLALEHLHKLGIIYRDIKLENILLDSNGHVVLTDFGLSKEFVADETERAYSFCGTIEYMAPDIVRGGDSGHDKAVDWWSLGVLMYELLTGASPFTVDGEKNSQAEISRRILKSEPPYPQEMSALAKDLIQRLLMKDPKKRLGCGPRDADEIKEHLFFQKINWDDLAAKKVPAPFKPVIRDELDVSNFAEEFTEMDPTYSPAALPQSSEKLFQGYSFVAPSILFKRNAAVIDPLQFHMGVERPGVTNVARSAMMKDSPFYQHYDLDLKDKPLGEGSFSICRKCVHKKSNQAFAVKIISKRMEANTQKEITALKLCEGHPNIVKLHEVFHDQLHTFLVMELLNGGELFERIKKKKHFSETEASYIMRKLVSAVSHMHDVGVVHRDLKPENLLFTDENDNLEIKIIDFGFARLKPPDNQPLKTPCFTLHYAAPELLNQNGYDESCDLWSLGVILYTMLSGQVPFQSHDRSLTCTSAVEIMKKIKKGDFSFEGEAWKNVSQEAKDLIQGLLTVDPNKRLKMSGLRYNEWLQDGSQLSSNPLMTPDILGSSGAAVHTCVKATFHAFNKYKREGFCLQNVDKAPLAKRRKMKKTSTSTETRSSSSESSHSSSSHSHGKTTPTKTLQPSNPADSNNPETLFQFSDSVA", "conditions": "at 0.1 µM", "units": {"inhibition": "%"}, "values": [{"smiles": "CN(C)CCCn1c(-c2nonc2N)nc2cnccc21", "inhibition": 8.29}, {"smiles": "CN(c1ccc(NC(=O)Nc2ccc(OC(F)(F)F)cc2)cc1)c1ccnc(Nc2cccc(S(N)(=O)=O)c2)n1", "inhibition": 0.92}, {"smiles": "O=C(Nc1ccc(Oc2ccc3[nH]c(NC(=O)c4ccco4)nc3c2)cc1)Nc1cc(C(F)(F)F)ccc1F", "inhibition": -0.96}, {"smiles": "c1ccc(Cc2nc3ccc(Nc4ncnc5ccccc45)cc3[nH]2)cc1", "inhibition": 2.76}, {"smiles": "C[C@@H](Oc1cc(-n2cnc3ccc(OCC4CCN(C)CC4)cc32)sc1C(N)=O)c1ccccc1C(F)(F)F", "inhibition": -2.08}, {"smiles": "Nc1nccc(-c2c(-c3ccc(F)cc3)nn3cc(C(F)(F)F)ccc23)n1", "inhibition": -0.99}, {"smiles": "NC(=O)c1cccc(Nc2nccc(Nc3cccc(F)c3)n2)c1", "inhibition": 1.48}, {"smiles": "Nc1nccc(C#Cc2cncnc2Nc2ccc(OCc3cccc(F)c3)c(Cl)c2)n1", "inhibition": 4.15}, {"smiles": "NC(=O)c1sc(-n2cnc3ccccc32)cc1OCc1ccccc1Br", "inhibition": 8.61}, {"smiles": "CN(C)c1cc2c(Nc3ccc4c(cnn4Cc4ccccc4)c3)ncnc2cn1", "inhibition": 3.83}, {"smiles": "NS(=O)(=O)c1ccc(-c2cc3ccncc3cc2OCc2ccccc2)cc1", "inhibition": 1.89}, {"smiles": "Nc1ccc(C#Cc2cncnc2Nc2ccc(OCc3cccc(F)c3)c(Cl)c2)cc1", "inhibition": 1.3}, {"smiles": "FC(F)(F)c1ccc(-c2nn3ncccc3c2-c2ccnc(Nc3ccc4c(c3)OCCO4)n2)cc1", "inhibition": 3.36}, {"smiles": "Cc1cc(-c2ccccn2)cc(C)c1/C=C/c1cncc(-c2nn[nH]n2)c1", "inhibition": 3.34}, {"smiles": "CCn1c(-c2nonc2N)nc2c(C#CC(C)(C)O)nc(OCCNC)cc21", "inhibition": 1.77}, {"smiles": "Oc1cccc(-c2nc(-c3ccccc3)[nH]c2-c2ccncc2)c1", "inhibition": 3.05}]}]}
